We go through eight compounds from ChEMBL document CHEMBL3988442, “University of Dundee, Small-Polar-MMV Screening Library” (2021).

Holding throughout (design): scale not given: direction of the effect not stated beside the values
In assay [1] the target is Protein translocase subunit SecA (Escherichia coli (strain K12)) (UniProt P10408). Briefly: Assay to Identify E. coli SecA ATPase Inhibitors. Type of assay: functional. Particulars: 30 µM.
Assay [2] addresses T1, Ubiquitin-activating enzyme e1, putative (Leishmania donovani (strain BPK282A1)) (UniProt E9BSI1).
T1 sequence (whole entry): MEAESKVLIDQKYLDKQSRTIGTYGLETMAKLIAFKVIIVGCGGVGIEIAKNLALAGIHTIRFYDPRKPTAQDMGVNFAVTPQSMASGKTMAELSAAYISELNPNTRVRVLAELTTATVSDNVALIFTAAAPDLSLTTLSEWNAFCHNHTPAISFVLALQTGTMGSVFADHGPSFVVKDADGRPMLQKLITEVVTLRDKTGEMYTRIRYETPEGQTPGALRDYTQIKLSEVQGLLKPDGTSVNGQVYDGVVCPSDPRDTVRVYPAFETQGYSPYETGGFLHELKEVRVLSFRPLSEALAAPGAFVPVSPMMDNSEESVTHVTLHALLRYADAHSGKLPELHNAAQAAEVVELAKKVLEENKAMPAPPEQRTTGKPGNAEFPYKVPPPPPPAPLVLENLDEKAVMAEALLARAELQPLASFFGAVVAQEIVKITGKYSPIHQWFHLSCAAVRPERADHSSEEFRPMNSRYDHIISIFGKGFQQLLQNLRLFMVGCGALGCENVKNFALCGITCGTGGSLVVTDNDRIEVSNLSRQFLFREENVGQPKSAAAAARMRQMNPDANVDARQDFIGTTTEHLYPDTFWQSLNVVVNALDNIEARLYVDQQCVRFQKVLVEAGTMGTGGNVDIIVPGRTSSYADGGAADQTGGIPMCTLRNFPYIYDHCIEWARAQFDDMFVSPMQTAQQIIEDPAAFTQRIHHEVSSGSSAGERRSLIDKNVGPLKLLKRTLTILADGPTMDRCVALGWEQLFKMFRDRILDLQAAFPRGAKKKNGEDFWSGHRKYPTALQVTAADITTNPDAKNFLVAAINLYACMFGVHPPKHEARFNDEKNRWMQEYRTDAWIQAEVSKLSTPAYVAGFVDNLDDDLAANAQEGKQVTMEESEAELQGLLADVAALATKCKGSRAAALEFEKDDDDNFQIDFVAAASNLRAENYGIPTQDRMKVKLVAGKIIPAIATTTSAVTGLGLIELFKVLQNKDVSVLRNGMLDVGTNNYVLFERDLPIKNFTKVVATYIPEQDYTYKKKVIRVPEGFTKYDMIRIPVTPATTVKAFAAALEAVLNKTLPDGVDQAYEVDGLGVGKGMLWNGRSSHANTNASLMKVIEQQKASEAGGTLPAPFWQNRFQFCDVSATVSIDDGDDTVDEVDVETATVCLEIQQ
In words: Leishmania donovani Ubiquitin Activating Enzyme (LdE1). Type of assay: functional. Particulars: 30 µM.

In assay [3] the target is AMP-activated protein kinase, AMPK (Homo sapiens) (UniProt P54646+O43741+P54619+Q9UGJ0+Q9Y478+Q13131+Q9UGI9). Briefly: AMP-dependent Kinase enzyme assay. An in vitro enzyme assay that detects ADP turnover that is directly proportional to AMPK activity. This uses naive AMPK that is activated during the assay with MK-8722. Format: functional. Particulars: 30 µM.
The target in assay [4] is Sialic acid-binding Ig-like lectin 9 (Homo sapiens) (UniProt Q9Y336). In words: Hs-Siglec9 ALPHAscreen SOP 20170721. Particulars: 10 µM. On the technique in general: Bead proximity is the source of the signal in Alpha formats.
For assay [5], the system named is Trypanosoma cruzi. Briefly: Trypanosoma cruzi phosphomannomutase and mannose-1-phosphate guanylyltransferase assay. Format: functional. Conditions: 10 µM.
The target of assay [6] is T2, Arginase-2, mitochondrial (Homo sapiens) (UniProt P78540).
T2 sequence (whole entry): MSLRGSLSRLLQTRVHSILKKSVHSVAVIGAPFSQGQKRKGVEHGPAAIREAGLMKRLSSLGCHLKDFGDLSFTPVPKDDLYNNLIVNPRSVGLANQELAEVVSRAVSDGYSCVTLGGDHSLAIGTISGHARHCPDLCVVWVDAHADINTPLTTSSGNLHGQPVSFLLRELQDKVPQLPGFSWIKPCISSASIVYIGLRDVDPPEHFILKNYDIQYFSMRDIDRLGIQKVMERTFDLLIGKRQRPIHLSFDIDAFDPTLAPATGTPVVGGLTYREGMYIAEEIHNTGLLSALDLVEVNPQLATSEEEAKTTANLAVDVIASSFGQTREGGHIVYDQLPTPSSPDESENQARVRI
Briefly: in vitro enzyme assay to detect the production of urea directly proportional to the activity of Arginase II. Note: in the data most compounds retested in dose-response had high values. Format: functional. Conditions: 33.3 µM.

In assay [7] the target is T3, Proteasome subunit beta (Trypanosoma cruzi) (UniProt O96673).
T3 sequence (whole entry): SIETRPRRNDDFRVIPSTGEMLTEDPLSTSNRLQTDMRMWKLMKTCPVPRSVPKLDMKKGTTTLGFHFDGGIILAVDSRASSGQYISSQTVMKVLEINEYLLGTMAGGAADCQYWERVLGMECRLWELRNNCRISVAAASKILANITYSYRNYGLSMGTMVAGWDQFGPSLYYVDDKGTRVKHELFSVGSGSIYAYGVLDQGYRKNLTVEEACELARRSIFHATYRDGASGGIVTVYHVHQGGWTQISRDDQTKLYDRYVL
Briefly: Trypanosoma cruzi proteasome chymotrypsin-like activity (TcProtChymo) assay. Note: in the data most compounds retested in dose-response had high values. Particulars: 9.37 µM. Type of assay: functional.

The species named for assay [8] is Homo sapiens. Briefly: To identify inhibition of the IFN signalling (Jak-Stat) pathway via expression of an eGFP reporter gene under the control of an IFN-stimulated response element (ISRE) containing MxA promoter. Type of assay: functional. Particulars: 30 µM. In general terms: In a reporter assay the amount or activity of a reporter protein is the signal.
Assay [9] has as its target T4, Tyrosyl-tRNA synthetase, putative (Trypanosoma cruzi (strain CL Brener)) (UniProt Q4DSP6).
T4 sequence (whole entry): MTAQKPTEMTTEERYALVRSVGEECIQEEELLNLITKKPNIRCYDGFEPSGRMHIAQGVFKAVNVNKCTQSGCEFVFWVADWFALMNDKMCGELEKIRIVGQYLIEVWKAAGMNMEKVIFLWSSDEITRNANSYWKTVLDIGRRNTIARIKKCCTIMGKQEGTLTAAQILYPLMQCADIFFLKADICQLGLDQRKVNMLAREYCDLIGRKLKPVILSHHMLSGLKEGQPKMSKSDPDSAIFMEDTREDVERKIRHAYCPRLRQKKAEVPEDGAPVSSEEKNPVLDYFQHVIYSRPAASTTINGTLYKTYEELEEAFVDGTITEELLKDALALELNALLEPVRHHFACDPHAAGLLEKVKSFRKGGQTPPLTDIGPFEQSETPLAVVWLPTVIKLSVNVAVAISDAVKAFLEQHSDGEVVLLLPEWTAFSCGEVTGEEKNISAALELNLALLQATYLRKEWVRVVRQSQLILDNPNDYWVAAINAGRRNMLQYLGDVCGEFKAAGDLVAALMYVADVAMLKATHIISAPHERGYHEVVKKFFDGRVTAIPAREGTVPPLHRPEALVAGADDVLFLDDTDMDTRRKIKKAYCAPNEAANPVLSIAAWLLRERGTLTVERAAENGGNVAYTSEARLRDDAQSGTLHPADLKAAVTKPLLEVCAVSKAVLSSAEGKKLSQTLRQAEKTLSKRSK
Briefly: Trypanosoma cruzi tyrosyl tRNA synthetase (TcYRS) _High Tyrosine SOP. Note: in the data most compounds retested in dose-response had high values. Particulars: 30 µM. Format: functional.

In assay [10] the target is T4, Tyrosyl-tRNA synthetase, putative (Trypanosoma cruzi (strain CL Brener)). Briefly: Trypanosoma cruzi tyrosyl tRNA synthetase (TcYRS) SOP. Particulars: 30 µM. Format: functional.
Assay [11] has as its target Chromo domain-containing protein 1 (Saccharomyces cerevisiae (strain ATCC 204508 / S288c) (Baker's yeast)) (UniProt P32657). Briefly: ScCHD-1 Enzyme Inhibition Assay. Note: in the data most compounds retested in dose-response had high values. Type of assay: functional. Particulars: 30 µM.

SMILES strings stand for the structures. For some of these results: Potency and affinity values are given separately.

Sequence of Protein translocase subunit SecA (Escherichia coli (strain K12)) (P10408 whole entry): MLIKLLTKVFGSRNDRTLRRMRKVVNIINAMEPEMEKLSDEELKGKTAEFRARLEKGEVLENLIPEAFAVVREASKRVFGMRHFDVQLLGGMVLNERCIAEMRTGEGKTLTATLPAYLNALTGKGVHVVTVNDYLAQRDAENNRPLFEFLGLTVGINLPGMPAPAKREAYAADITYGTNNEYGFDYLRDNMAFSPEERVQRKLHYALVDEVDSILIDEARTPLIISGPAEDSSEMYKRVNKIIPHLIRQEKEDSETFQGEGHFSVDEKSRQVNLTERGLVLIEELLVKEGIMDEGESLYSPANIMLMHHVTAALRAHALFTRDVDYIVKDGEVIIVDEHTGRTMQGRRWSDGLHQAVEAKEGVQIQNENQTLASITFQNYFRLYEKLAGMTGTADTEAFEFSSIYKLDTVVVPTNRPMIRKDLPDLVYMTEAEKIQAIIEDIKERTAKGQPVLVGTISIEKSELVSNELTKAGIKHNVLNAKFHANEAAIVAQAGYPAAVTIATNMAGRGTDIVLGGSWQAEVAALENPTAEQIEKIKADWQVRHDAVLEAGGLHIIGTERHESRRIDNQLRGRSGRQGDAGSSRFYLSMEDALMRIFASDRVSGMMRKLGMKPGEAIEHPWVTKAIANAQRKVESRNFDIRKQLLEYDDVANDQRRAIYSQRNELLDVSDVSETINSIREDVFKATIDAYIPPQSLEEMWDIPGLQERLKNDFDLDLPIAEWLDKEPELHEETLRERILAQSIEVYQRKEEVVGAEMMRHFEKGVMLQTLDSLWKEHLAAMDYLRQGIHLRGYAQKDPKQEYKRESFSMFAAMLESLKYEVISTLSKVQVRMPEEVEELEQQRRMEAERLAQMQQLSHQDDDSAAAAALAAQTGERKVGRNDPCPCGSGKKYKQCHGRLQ
Sequence of Sialic acid-binding Ig-like lectin 9 (Homo sapiens) (Q9Y336 whole entry): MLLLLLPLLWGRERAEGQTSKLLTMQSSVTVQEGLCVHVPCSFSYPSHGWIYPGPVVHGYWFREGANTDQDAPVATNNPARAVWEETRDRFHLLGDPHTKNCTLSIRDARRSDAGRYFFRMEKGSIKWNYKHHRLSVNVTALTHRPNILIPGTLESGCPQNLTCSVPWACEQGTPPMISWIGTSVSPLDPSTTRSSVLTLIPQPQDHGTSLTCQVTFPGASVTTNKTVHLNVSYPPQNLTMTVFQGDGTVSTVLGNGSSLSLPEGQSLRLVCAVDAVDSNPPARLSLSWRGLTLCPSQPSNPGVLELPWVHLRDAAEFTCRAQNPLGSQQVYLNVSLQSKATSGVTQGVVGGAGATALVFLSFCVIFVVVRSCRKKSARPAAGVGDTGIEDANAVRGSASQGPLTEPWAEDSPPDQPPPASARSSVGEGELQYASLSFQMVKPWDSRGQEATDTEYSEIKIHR
Sequence of Chromo domain-containing protein 1 (Saccharomyces cerevisiae (strain ATCC 204508 / S288c) (Baker's yeast)) (P32657 whole entry, the tested form may be a part): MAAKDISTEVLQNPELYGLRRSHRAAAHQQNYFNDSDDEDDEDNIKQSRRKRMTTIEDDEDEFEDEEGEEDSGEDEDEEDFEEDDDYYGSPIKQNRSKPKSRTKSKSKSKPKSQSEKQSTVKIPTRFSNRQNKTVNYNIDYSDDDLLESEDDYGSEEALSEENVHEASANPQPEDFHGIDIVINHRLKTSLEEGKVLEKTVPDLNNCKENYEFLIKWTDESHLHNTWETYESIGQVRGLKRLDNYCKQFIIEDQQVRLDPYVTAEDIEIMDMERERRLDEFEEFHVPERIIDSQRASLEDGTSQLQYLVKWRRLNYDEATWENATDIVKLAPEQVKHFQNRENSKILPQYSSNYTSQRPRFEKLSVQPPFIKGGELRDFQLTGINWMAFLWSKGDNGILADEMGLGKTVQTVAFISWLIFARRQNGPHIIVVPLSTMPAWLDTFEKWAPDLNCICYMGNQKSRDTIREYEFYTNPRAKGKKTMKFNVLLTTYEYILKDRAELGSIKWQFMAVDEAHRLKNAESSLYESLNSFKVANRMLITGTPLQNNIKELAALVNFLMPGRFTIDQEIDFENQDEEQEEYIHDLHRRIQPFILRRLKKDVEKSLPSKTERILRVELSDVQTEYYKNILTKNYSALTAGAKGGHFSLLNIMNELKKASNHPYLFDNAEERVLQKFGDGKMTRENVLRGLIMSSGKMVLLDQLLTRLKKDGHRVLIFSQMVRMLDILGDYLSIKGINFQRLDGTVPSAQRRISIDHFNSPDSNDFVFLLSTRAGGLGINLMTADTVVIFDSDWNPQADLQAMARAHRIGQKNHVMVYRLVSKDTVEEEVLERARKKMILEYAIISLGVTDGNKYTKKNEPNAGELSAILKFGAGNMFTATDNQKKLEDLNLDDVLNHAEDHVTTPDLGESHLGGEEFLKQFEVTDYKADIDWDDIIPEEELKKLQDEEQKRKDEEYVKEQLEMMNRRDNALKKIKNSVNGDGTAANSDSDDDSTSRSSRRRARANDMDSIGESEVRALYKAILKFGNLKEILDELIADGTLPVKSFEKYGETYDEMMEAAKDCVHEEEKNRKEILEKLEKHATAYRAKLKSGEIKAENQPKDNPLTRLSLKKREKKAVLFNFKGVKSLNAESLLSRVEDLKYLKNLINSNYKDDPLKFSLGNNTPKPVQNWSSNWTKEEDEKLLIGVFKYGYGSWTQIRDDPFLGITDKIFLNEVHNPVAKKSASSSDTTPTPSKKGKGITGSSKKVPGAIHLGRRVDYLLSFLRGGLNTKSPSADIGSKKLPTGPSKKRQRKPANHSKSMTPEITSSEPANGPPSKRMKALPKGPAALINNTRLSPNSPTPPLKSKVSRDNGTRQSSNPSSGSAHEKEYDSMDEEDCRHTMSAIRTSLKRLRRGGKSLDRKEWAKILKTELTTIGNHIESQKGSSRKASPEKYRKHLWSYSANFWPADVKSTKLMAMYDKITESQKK

As to `Cc1nc(NCc2ccc(C)o2)cc(C(=O)N2CCOCC2)n1`, the Percent Effect in [1] was -5.2%; in assay [2], 15.6%; in assay [3] it was -13.8%; in assay [4], 14.3%; in assay [5], 9.14%; in assay [6], -55.2%. For the same compound, the Percent Effect in assay [7] is 10.5%; in assay [8], 4.67%; in [9] it was 4.3%; in [10] it was 8.64%; in assay [11], -6.33%.

As to `Cc1ccc(CN(CCCn2ccnc2)Cc2c[nH]cn2)s1`, the Percent Effect in [1] is -8.11%; in assay [2], 9.46%; in [3], -4.5%; in assay [4] it was 6%; in assay [5] it was 0%; in [6] it was 1.62%. Besides, the Percent Effect in assay [7] is 11.4%; in assay [8] it was 9.27%; in assay [9], 9.68%; in assay [10], 14.3%; in assay [11] it was -25.7%.

Take `NC(=O)CSCCC(=O)N1CCCC1c1ccsc1` (stereo not drawn): the Percent Effect in [1] was -2.98%; in [2], 1.39%; in [3], -4.14%; in [4] it was 8.9%; in assay [5] it was 4.76%; in assay [6], 19%. Besides, the Percent Effect in assay [7] was 4.74%; in assay [8], 13.9%; in assay [9], 3.16%; in assay [10], 7.69%; in assay [11] it was -1.44%.

Regarding `O=C1NCCN1C1CCCN(Cc2coc(-c3ccc(F)cc3)n2)C1` (stereo not drawn), the Percent Effect was -10.2% in [1]; -8.11% in assay [2]; -13.5% in [3]; 25.4% in assay [4]; 10.9% in assay [5]; -1.29% in assay [6]. Also, the Percent Effect in [7] is 0.898%; in [8], 57.5%; in [9] it was 5.94%; in assay [10], 15.8%; in [11], -6.73%.

In the case of `O=C(C1CCC1)N1CCN(Cc2ccsc2)[C@H]2CS(=O)(=O)C[C@H]21`, the Percent Effect in assay [1] was -4.53%; in assay [2], 2.6%; in assay [3], 1.04%; in [4], 4.76%; in [5], -5.41%; in [6], 1.38%. Moreover, the Percent Effect is 15.8% in [7]; 2.92% in assay [8]; 2.15% in assay [9]; 3.7% in [10]; -0.294% in [11].

Regarding `Cc1cccc(OCCC(=O)N(C)CCC#N)c1C`, the Percent Effect in assay [1] is -4.33%; in assay [2], 2.63%; in [3], 12.1%; in assay [4], 7.74%; in assay [5] it was -5.16%; in assay [6] it was -5.92%. The Percent Effect in [7] is 23.1%; in assay [8], 9.14%; in assay [9], 4.25%; in assay [10] it was 10.4%; in assay [11], -5.59%.

Regarding `Cc1cccc2c1cnn2CCCNC(=O)CCCC(=O)O`, the Percent Effect in [1] was -1.56%; in assay [2], 5.2%; in assay [3], 4.98%; in assay [4] it was 7.89%; in assay [5], 4.42%; in assay [6], -112%. Further, the Percent Effect in assay [7] was 0%; in [8] it was 2.46%; in assay [9] it was 4.3%; in assay [10], 16.1%; in assay [11], -2.54%.

Take `CN(C(=O)C1CCCCC1)[C@@H]1CCC[C@@H](N2CCOCC2)[C@@H]1O`: the Percent Effect was -3.72% in assay [1]; 4.05% in assay [2]; 0.0373% in [3]; 6.37% in assay [4]; 1.78% in assay [5]; -2.09% in assay [6]. Also, the Percent Effect in assay [7] turned out to be 6.86%; in [8], 8.21%; in assay [9] it was 1.07%; in [10], 3.9%; in assay [11], 74.8%.
